Compound activity: PubChem BioAssay, Broad Institute
Beta apoptosis – beta cell apoptosis inhibition | INS-1E cytokine-induced death, ATP luminescence, 48 h; percent of positive-control rescue, neutral wells zero | AID 435005 | 300,000 compounds, 0.8% hits | protection from apoptosis, % (no concentration beside the values);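 active means Every replicate reaches about 75%, or at least half do and their mean reaches it too, limit read from the data; inconclusive means At least half of replicates reach the limit but their mean does not; inactive means Under half of replicates reach the limit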;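 further: 0% = cytokine-treated negative control wells and 100% = positive control rescue; higher means more ATP so stronger rescue from cytokine killing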
Shn3 3UTR inh – reduces Shn3 3'UTR luciferase signal in osteoblasts; Clone20 osteoblast Shn3 3'UTR firefly luciferase, 24 h; inhibition, % at 12.5 µM; 360,000 compounds, 0.52% hits;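 active means mean inhibition of at least 75% with every replicate also reaching 75%; inconclusive means mean inhibition at least 75% but some replicate below; inactive means mean inhibition below 75%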;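 further: 0% = median of neutral control wells and 100% = pilot-screen positive control compound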
CSC inhib – blocks cancer stem cells; 300,000 compounds, 1.1% hits; cancer stem cell-like cells viability, luminescence; AID 2717; inhibition, % at 7.5 µM; in the data active means inhibition above about 75%; inconclusive means no clear call, values can overlap the other calls; tested in HMLE shEcad cells
Calb FLC – C. albicans growth modulation with fluconazole; C. albicans CaCi-2 (fluconazole-resistant clinical isolate) + fluconazole, Alamar Blue growth, 48 h; growth inhibition, % (test concentration not listed); 300,000 compounds, 0.57% hits; AID 1979;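 active means growth inhibition above about 58% in most replicates, limit read from the data, passing the limit was not always enough; inconclusive means exactly half the replicates above a set limit; inactive means most replicates below a set limit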;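 further: all wells also contain fluconazole at 8 µg/ml as a sub-toxic cotreatment; 0% = median of DMSO wells and 100% = median of geldanamycin control wells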
PfHsp90 set2 – inhibits growth of yeast expressing Plasmodium falciparum Hsp90. S. cerevisiae expressing PfHsp90, BacTiter-Glo ATP, 48 h; yeast lacking PDR1 and PDR3 efflux regulators. inhibition, % at 9.4 µM. 310,000 compounds, 0.32% hits. AID 504621;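 active means every replicate shows inhibition above about 80%, whatever the replicate mean, limit read from the data; inconclusive means mean inhibition reaches the set limit but some replicate falls short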;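 further: 0% = DMSO neutral controls and 100% = 20 µM radicicol positive controls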
An asterisk follows results filed as active; ? = inconclusive; . = no result given. Compounds with a hit are over-represented: about 2.2% of the library has one in this group of screens.

SMILES	Beta apoptosis	Shn3 3UTR inh	CSC inhib	Calb FLC	PfHsp90 set2
CCOC(=O)C1=C(COC(=O)CCOc2ccc(C)cc2)NC(=O)NC1C (configuration not stated)	-29.1	6.6	10.6	-4.7	.
COc1cccc(CN2CC(C(=O)NCCc3ccc(C)o3)CCC2=O)c1 (configuration not stated)	-3.1	1.9	0.1	-3.6	-2.8
Nc1ncnc2c1ncn2[C@@H]1O[C@H](CO)[C@@H](O)[C@H]1O	.	-0.2	-0.2	.	70.3
C#CCNC(=O)C1CCN(c2cc(C)nc(-c3ccccc3)n2)CC1	0.5	-5.8	13.4	-43.1	-15.2
CCOC(=O)C(C(=O)OCC)C(Nc1ccc(Br)cc1)c1ccccc1 (configuration not stated)	-6.1	-21.3	75.3*	3.7	11.8
Cc1ccc(C)c(S(=O)(=O)/N=C2\C=C(NS(=O)(=O)c3ccccc3)C(=O)c3ccccc32)c1	1.0	8.0	.	66.7	-4.0
COc1cccc(-c2sc3ccc(OC)cc3c2-c2ccc(OCCN3CCOCC3)cc2)c1	-4.3	8.7	104.0*	.	18.8
Cc1ccc(/C=N/NC(=O)NC2CCCCC2)o1	-4.6	-15.8	-2.5	-21.8	8.6
Cc1cc(/C=C2\SC(=S)N(C)C2=O)c(C)n1-c1ccc(O)cc1	-4.8	-37.5	41.2	4.1	96.0*
N#CC1(NC(=O)CN2C(=O)NC(c3ccccc3)(c3ccccc3)C2=O)CCCC1	-13.5	-7.4	-16.3	.	28.3
Cc1cccc(/C(N)=N/OC(=O)N2c3ccccc3Sc3ccccc32)c1	17.3	14.2	7.3	17.9	-24.1
Cc1cccc(Cn2nnc3c2C(=O)c2ccccc2C3=O)c1	109.8*	17.4	-13.6	-9.7	-35.4
c1ccc(CNc2cccnc2)cc1	.	-7.0	.	.	.
OC1CCN(c2cc(-c3ccccc3)nc3cc(-c4ccc(F)cc4)nn23)CC1	8.9	-21.0	88.3*	15.4	12.6
Cc1cc(C)n(-c2nc(SCC(=O)O)c3c4c(sc3n2)COC(C)(C)C4)n1	9.5	0.5	12.1	20.2	32.0
CCCCCCSc1nnc2[nH]c(=O)cc(N)n12	-1.0	13.9	-4.4	94.3*	16.0
CCCCCSc1nc(O)cc(=O)[nH]1	.	-6.5	3.5	-1.9	9.1
O=C(Nc1ccccc1)Nc1cc(OCC(F)(F)F)cc(OCC(F)(F)F)c1	.	93.4*	.	-13.3	-55.5
O=C(N/N=C/c1ccc(O)cc1)c1cc(C23CC4CC(CC(C4)C2)C3)[nH]n1	1.0	6.6	79.5*	10.0	-36.5
CCN(CC)CCCNC(=O)c1cc2c(-c3ccc(Cl)cc3)nn(C)c2s1	28.0	-1.2	98.1*	5.1	2.6
Cc1ccc(/C=N/NC(=O)c2c(-c3ccccc3)noc2C)c(O)c1	93.2*	78.9	51.3	112.4*	.
CC1(C)Oc2ccc(C(=O)NC3CCCCC3)cc2N(CC#N)C1=O	.	-11.9	-7.2	1.8	-5.4
CCCCCCOc1ccc(/C(C)=N/NC2=NCCN2)cc1	46.7	9.5	99.7*	11.6	30.1
COc1ccccc1-c1cc(C(F)(F)F)nc(S(=O)(=O)CCCC(=O)Nc2cc(C)on2)n1	6.6	96.7*	-1.8	-5.5	10.9
O=C(NCCN1CCCC1)c1ccc2c(c1)N(Cc1cccc(Cl)c1)C(=O)c1ccccc1S2(=O)=O	0.3	-7.5	107.1*	3.8	18.7
SMILES	Beta apoptosis	Shn3 3UTR inh	CSC inhib	Calb FLC	PfHsp90 set2
O=C(O)c1cccc(NC(=S)NC(NC(=O)c2cccc([N+](=O)[O-])c2)C(Cl)(Cl)Cl)c1 (configuration not stated)	10.0	-18.7	-3.2	-13.1	0.6
O=C(NCc1ccccc1OC(F)(F)F)C1CCC(=O)N(C2CC2)C1 (configuration not stated)	-7.1	-5.3	.	1.5	-11.8
COC(=O)[C@@H](c1ccccc1)N(C)S(=O)(=O)c1cccc(S(=O)(=O)N(C)[C@@H](C(=O)OC)c2ccccc2)c1	22.2	73.6	6.2	-9.9	7.0
CC#CC[N+](C)(C)CCCCCCCC	130.5*	.	3.8	-22.3	9.2
Cc1cc(S(=O)(=O)c2ccc(Cl)cc2)nc(S(=O)(=O)c2ccc(Cl)cc2)c1C#N	.	90.8*	.	.	.
CC(C)Cn1c(/C=N/Nc2nc3ccccc3[nH]2)nc2ccccc21	.	76.4	.	4.4	-4.9
COc1ccc(Cn2cc3c(-c4ccc(F)cc4)nnc-3c3cc(OC)c(OC)cc32)cc1	99.6*	-3.6	28.5	.	-14.1
CCC(C)Sc1cccc(-c2nc3cc(C)ccn3c2NCc2ccccc2)c1 (configuration not stated)	-4.0	-8.6	122.6*	3.3	11.4
COc1ccc([C@H]2/C=C\CN(C(=O)C3CC3)[C@@H](C)C(=O)N2Cc2ccc(F)cc2)cc1	-4.1	-8.9	-7.7	1.5	.
O=S(=O)(Nc1cc(Sc2ncn[nH]2)c(O)c2ccccc12)c1ccccc1	.	93.4*	.	.	-0.2
CCCc1nnc(NC(=S)Nc2ccccc2)s1	6.6	-36.9	-13.0	77.0*	5.0
COc1ccccc1C(=O)N/C(=C\c1ccc(Br)cc1)C(=O)N1CCCC1	-3.4	12.3	-3.5	?	.
O=C1c2ccccc2NC(c2ccc(-c3ccc(Br)cc3)o2)N1O (configuration not stated)	9.5	19.9	103.3*	102.0*	124.9*
O=C(Nc1ccc2c(c1)OCCO2)C(=O)c1c[nH]c2ccccc12	19.0	-64.0	106.7*	-12.3	3.2
CCOC(=O)/C(=N\Nc1ccc(OC)cc1)c1csc(Nc2ccccc2)n1	6.3	-20.1	104.2*	-14.8	-53.6
O=[N+]([O-])c1ccc(O)c(/C=N/Nc2nc3ccccc3[nH]2)c1	99.1*	72.4	101.8*	31.7	19.6
CCOC(=O)c1sc(NC(=O)Nc2ccc(Cl)cc2)cc1C	88.9*	37.7	70.1	-11.6	-3.7
O=[N+]([O-])c1ccc2c(c1)C(N1CCN(CCO)CC1)Cc1ccc(F)cc1S2 (configuration not stated)	.	11.4	.	.	.
CCN1CCN(Cc2ccc(NC(=O)c3cc(NC(=O)c4cc(C)on4)cc(OC)c3)cc2C(F)(F)F)CC1	1.9	-8.8	-0.7	1.7	-8.8
O=C(CN(c1cccc([N+](=O)[O-])c1)S(=O)(=O)c1ccccc1)NCc1cccnc1	1.8	-13.6	-4.9	1.5	-24.6
Cc1c(C(=O)NNC(=O)c2ccccc2O)oc2ccccc12	.	6.9	.	.	.
CCCCCCc1ccc(N2C[C@H](Cc3ccccc3)[C@@H](CC(=O)Nc3ccccc3)C2=O)cc1	103.9*	6.3	36.0	-8.1	5.0
Fc1ccc(/C=C2\CCCC3=C2Nc2ncnn2C3c2ccc(F)cc2)cc1 (configuration not stated)	2.8	97.4*	-0.6	-5.6	.
Cc1ccc(C2(c3ccc(C)cc3)CC2C(=O)Nc2ccc([N+](=O)[O-])cc2O)cc1 (configuration not stated)	124.5*	78.0	173.6*	-12.6	28.5
C(=N\Nc1ccccc1)/c1nc2ccccc2s1	-6.2	-78.9	-6.9	-32.7	-12.8
COc1ccc(C)cc1NS(=O)(=O)c1ccc(-c2cnc(C3CC3)o2)cc1	.	89.6*	.	7.2	-32.8
CCc1sc(C(=O)Nc2nccs2)cc1C	0.7	-50.0	14.6	12.1	-3.8
